Bioassay records as filed in PubChem BioAssay.
hgDAF-12 ag = hgDAF-12 agonism, primary luciferase screen. HEK293 GAL4-hgDAF12 UAS-luciferase reporter, agonist luminescence; normalized to butyrate control. activation, % at 6.8 µM. actives 1.8% (n = 370,000);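 active = activation above a cutoff set at the mean of all screened compounds plus 3 SD, cut at about 10% in these data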;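 also: 0% = DMSO wells and 100% = sodium butyrate wells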
DAX1 inh-1 = inhibitors of human orphan nuclear receptor DAX1 (NR0B1); P51843; HEK293 Gal4-DAX1 luciferase reporter, luminescence; inhibition, % at 6.75 µM; actives 0.99% (n = 340,000); AID 504766;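 active = inhibition above the mean over all tested compounds plus 3 SD, cut at about 4.2% in these data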;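 also: 0% = DAX1-transfected cells with DMSO and 100% = empty-vector control cells with DMSO; inhibition shows as a rise in luminescence from relieved DAX1 repression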
Target sequence (P51843 207-470 limits assumed): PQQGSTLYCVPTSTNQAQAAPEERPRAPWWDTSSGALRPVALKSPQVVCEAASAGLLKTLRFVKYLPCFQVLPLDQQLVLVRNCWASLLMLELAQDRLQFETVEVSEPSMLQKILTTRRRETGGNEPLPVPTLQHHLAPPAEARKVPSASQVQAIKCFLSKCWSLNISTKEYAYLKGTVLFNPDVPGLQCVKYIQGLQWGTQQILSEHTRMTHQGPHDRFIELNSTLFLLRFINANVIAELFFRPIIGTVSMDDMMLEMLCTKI
PolyA inh = blocks polyadenylation in yeast reporter cells. S. cerevisiae SKY197-pL101 polyadenylation reporter, beta-gal luminescence; efflux-impaired pdr1/pdr3 knockout yeast; score 100 = 6 SD above DMSO. activity score, % at 12 µM. actives 0.02% (n = 300,000). AID 1875;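 active = lowest replicate activity score at least 50, where 100 means six control SD above control mean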;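 also: yeast exposed to compound for 9 h at 30 °C; higher score means more reporter readthrough which indicates perturbed polyadenylation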
DAX1 inh-2 = inhibitors of DAX1 repression of SF-1 activated StAR promoter | HEK293T StAR-luciferase reporter, SF-1/DAX-1 repression relief | inhibition, % at 6.8 µM | actives 1.1% (n = 370,000);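 active = inhibition above the mean over all tested compounds plus 3 SD, cut at about 3.6% in these data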;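 also: 0% = DAX-1 cells with DMSO and 100% = cells lacking DAX-1 with DMSO; higher inhibition means more luminescence from relief of DAX-1 repression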
ssDAF12 agonist = S. stercoralis DAF-12 activation, primary screen | HEK293 ssDAF-12/GRIP1 lit1-tk-luc reporter, luminescence; % of 3 µM dafachronic acid response | activation, % at 6.8 µM | actives 1% (n = 370,000);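 active = activation above the mean over all tested compounds plus 3 SD, cut at about 0.9% in these data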;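 also: 0% = DMSO-only wells and 100% = 3 µM delta7-dafachronic acid wells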
hcDAF12 agonist = H. contortus DAF-12 activation, primary screen | HEK293 hcDAF-12 lit1-tk-luc reporter, luminescence; 0% DMSO, 100% Δ7-dafachronic acid | AID 652067 | activation, % at 6.8 µM | actives 1.4% (n = 370,000);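 active = activation above the mean of all tested compounds plus 3 SD, cut at about 5.5% in these data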;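 also: 100% = response to 3 µM Δ7-dafachronic acid high control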
Numbers without * were called inactive; / = no result given. The list is not random: actives were taken first. Their share in the collection is about 4.1%.

SMILES	hgDAF-12 ag	DAX1 inh-1	PolyA inh	DAX1 inh-2	ssDAF12 agonist	hcDAF12 agonist
Cc1cc(C)nc(SCC(=O)N2CCc3ccccc32)n1	4.3	0.9	15.6	4.3*	-0.5	0.2
COc1cc(CNCCCCO)ccc1OCc1ccccc1F	10.9*	-0.4	-9.5	1.2	-0.6	1.1
COC(=O)[C@]12C[C@H](CC(=O)N3CCCCC3)C(=O)N(Cc3ccccc3)C1=C[C@H](C(C)(C)C)O[C@@H]2C	-0.8	/	/	-0.3	-0.4	-1.4
O=S(=O)(Nc1nc2ccccc2nc1NCc1ccco1)c1ccc(Cl)cc1	0.9	0.5	9.8	0.2	-0.9	-0.2
COC(=O)[C@]12C[C@H](CC(=O)NCCCCc3ccccc3)C(=O)N(Cc3ccccc3)C1=C[C@H](COCc1ccccc1)O[C@@H]2C	0.4	/	/	-1.1	-1.4	-3.4
Cc1cc2nc3c(c(C(F)(F)F)n2n1)CCCC3	0.3	6.3*	/	0.1	-1.1	-1.3
Cc1ccn2cc(-c3cccc(S(=O)(=O)N4CCCC4)c3)nc2c1	0.4	-1.0	6.9	-0.7	-1.4	-2.2
Cc1ccc(C(=O)Nc2ccc3nc(C)sc3c2)o1	11.2*	1.8	/	4.0*	-0.6	3.4
Cc1ccn(C(C)CC(=O)N2CCc3ccccc32)n1 (stereo not drawn)	2.8	0.4	1.7	1.2	-0.2	6.2*
Cc1ccc(N2C(=O)c3ccccc3NC2c2ccccc2O)cc1 (stereo not drawn)	11.3*	-0.1	6.1	0.2	0.1	3.2
Cc1cccnc1NC(=O)c1ccc(S(=O)(=O)NCc2ccco2)cc1	-0.1	1.1	4.9	1.2	0.4	-0.6
CC1CCc2sc(C(=O)NC3CCCCC3)cc2C1 (stereo not drawn)	12.1*	4.0	/	2.2	-1.0	3.5
O=C(NCCNCc1ccc(F)cc1)c1ccco1	-1.6	0.3	7.2	-0.6	-1.5	-0.8
COC(=O)c1cc2c(c3c4cc(F)ccc4n(S(=O)(=O)c4cccc(C)c4)c13)C(=O)N(c1ccc(OC)cc1)C2	1.3	/	/	-1.5	-1.3	1.1
CN(C)c1ccc(N(C)C)c(C(O)(c2ccccc2)c2ccccc2)c1	-0.7	/	/	-0.5	-1.5	-0.9
Cc1cc(C(=O)Nc2ccccn2)no1	7.7	1.3	12.5	0.6	-0.2	2.6
CCCc1cc(C(=O)Nc2ccc(CC)cc2)no1	10.9*	3.1	-0.1	2.0	-0.3	4.7
Cc1[nH]c2ccccc2c1C(=O)COC(=O)c1ccc([N+](=O)[O-])s1	1.4	-0.9	-89.5	0.5	1.0*	4.0
CC1=C(C(=O)NCCCOC(C)C)C2(CCC(C)CC2)OC1=O (stereo not drawn)	-0.9	2.3	-5.0	-0.5	1.0*	1.0
O=S1(=O)c2ccc(N3CCC[C@H]3CO)cc2O[C@@H]2CCN1C2	-0.8	/	/	-1.0	-0.3	-0.3
O=c1oc(CCO)cc2ccccc12	0.4	-0.8	/	0.0	-1.1	0.5
O=C(NCCc1c[nH]c2ccccc12)OCc1cn(-c2ccc(Cl)cc2)nn1	-0.2	/	/	-0.9	-1.2	0.5
O=C(N/N=C/C1CCCCC1)c1ccccn1	12.2*	0.1	-5.7	3.5	0.0	6.3*
CCCn1c(N)c(NCCN2CCOCC2)c(=O)n(CC(=O)NCc2ccccc2)c1=O	0.8	0.5	-1.1	1.2	-1.5	-0.7
CCC1CCc2c(sc(NC(=O)c3ccoc3C)c2C(N)=O)C1 (stereo not drawn)	4.8	-0.5	4.7	-0.9	-1.1	5.9*
SMILES	hgDAF-12 ag	DAX1 inh-1	PolyA inh	DAX1 inh-2	ssDAF12 agonist	hcDAF12 agonist
Cc1ccc(/C=C/C(=O)NC2=NCCS2)cc1	17.2*	-2.1	6.7	6.4*	1.4*	8.0*
CCCSc1nnc2nc(C)cc(C)n12	1.2	4.7*	-14.9	0.7	-1.3	-3.2
Cc1nc2cc(NC(=O)c3ccc(Br)s3)ccc2s1	10.8*	-2.0	-20.6	3.2	-0.1	1.5
O=C1OC2C(O)COC23OC(O)CCC13O (stereo not drawn)	3.4	/	/	-0.4	-0.3	1.6
O=C(CCn1nnc2ccccc21)N1CCN(Cc2ccc3c(c2)OCO3)CC1	-2.5	/	/	-0.7	-1.7	-1.5
COc1ccc(Cc2c(-c3ccc(Cl)cc3)nc3cc(C)c(Br)c(C)n23)c(C)c1	13.2*	/	/	1.1	0.9*	5.1
CC1CCc2nc(NC(=O)c3ccco3)sc2C1 (stereo not drawn)	-5.2	-4.8	-16.6	-0.8	-1.7	0.0
CCc1nccn1CCC(=O)NC1CCCc2c1cnn2-c1ccc(F)cc1F (stereo not drawn)	-1.6	0.0	-6.7	-3.9	-1.2	-1.4
O=CNc1cc(-c2ccccc2)cn2c(-c3ccc(F)c(Cl)c3)cnc12	2.4	/	/	1.3	1.5*	-0.6
CCOc1ccccc1NC1=NC2CS(=O)(=O)CC2S1 (stereo not drawn)	-0.9	2.0	-0.6	0.1	-1.7	0.5
CCCC(=O)N1CCC1(C)C(=O)Nc1ccc2nccnc2c1 (stereo not drawn)	10.7*	/	/	-0.8	-1.3	-0.9
CC(C)c1cc(C(=O)Nc2cc(Cl)ccc2O)no1	8.9	2.2	3.3	3.2	-0.5	1.8
O=C(c1ccccc1)N1CCC2CCN(S(=O)(=O)c3ccccc3)CC21 (stereo not drawn)	0.7	/	/	-0.6	-0.9	-2.7
NNC(=O)CNc1ccccc1Cl	-0.5	1.9	0.7	0.2	1.0*	-0.3
CCOC(=O)c1ccc(NC(=S)Nc2ccccc2)cc1	1.7	0.1	-7.6	-0.2	1.2*	0.1
CC(=O)Nc1csc2ccccc12	2.9	0.1	-9.0	1.5	-0.1	2.2
CC(C)c1ccc(NC(=O)N(CCc2nc3ccccc3[nH]2)C2CCCC2)cc1	0.2	0.9	2.9	-0.3	0.9*	3.4
CC(C)c1cc(C(=O)Nc2cc(Br)ccc2O)no1	8.9	0.3	-3.4	1.4	-0.6	1.0
CN1CCN(S(=O)(=O)c2ccc(N(C)Cc3ccc(C(F)(F)F)cc3)c([N+](=O)[O-])c2)CC1	-2.1	-0.6	/	-1.9	-2.0	-2.4
Cc1ccc(-c2nc3cc(C)c(Br)c(C)n3c2CC(C)(C)C)cc1	6.0	/	/	0.5	1.5*	6.5*
COc1cccc(CNC(=O)[C@H]2CCCN2C(=O)[C@H]2CCCN2C(=O)c2ccc(C)c(C)c2)c1	-0.4	/	/	-2.4	-0.7	-2.3
COc1ccc(OC)c(S(=O)(=O)N(CCc2ccc(OC)c(OC)c2)Cc2cccs2)c1	-2.5	/	/	-2.1	-1.9	-2.5
CCc1ccccc1CNC(=O)C1CCC(CNS(=O)(=O)c2cccc3cccnc23)CC1 (stereo not drawn)	-0.7	/	/	-0.5	-0.6	-1.9
O=C(O)Cn1ccc2ccccc21	1.2	0.1	13.1	-0.3	0.9	5.7*
C[C@H](CO)N1C[C@H](C)[C@@H](CN(C)C(=O)c2ccncc2)OCc2cn(nn2)CCCC1=O	2.9	/	/	0.4	0.0	-0.9
NCCOc1cnn(-c2ccccc2Cl)c(=O)c1Cl	0.9	3.2	17.1	0.3	1.0*	2.2
O=C(CSc1nnc(NC(=O)c2ccccc2Cl)s1)NC1CC1	7.1	2.0	-11.1	1.0	-0.3	5.6*
